Laboratory results taken from PubChem BioAssay (NCATS).
Records with an inconclusive call do not appear. Entries that show only a call come without a potency. Active and inactive are the calls of the source. Unless noted, calls follow the shape of the dose curve; as a rule, active = well fitted curve in the direction sought with a large enough effect; inconclusive = small, poorly fitted or top-dose-only effect, or another doubt; inactive = no such curve, though single readings can be large; an effect the other way counts as inactive or inconclusive.

Tests used:
[1] = molecular target: Calcium and integrin-binding protein 1 (Homo sapiens) (UniProt Q99828); experiment: Primary qHTS for Identification of Calcium Integrin Binding Protein 1 (CIB1) Competitor (AID 1508620); settings: CIB1-GST / FITC-alphaIIb peptide fluorescence polarization; series mostly up to 57.7 µM;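 also: GST tagged CIB1 binding a fluorescein labelled alphaIIb integrin peptide tracer; top concentration of the series differs between compounds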
Chain of Calcium and integrin-binding protein 1 (Homo sapiens) (Q99828 whole entry, looked up): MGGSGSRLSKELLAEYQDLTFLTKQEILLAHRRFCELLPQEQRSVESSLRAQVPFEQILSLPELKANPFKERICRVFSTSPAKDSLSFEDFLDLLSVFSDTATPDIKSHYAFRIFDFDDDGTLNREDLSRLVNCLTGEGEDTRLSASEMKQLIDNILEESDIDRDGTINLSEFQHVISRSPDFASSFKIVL
Outline: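 CIB1-GST (1 uM final) and compound incubated 15 min at room temperature before adding FITC-alphaIIb peptide tracer (100 nM final). Competition for binding read by fluorescence polarization (ex 480, em 540) after another 15 min at room temperature.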

[2] = molecular target: Cytochrome P450 2D6 (Homo sapiens) (UniProt P10635); experiment: Cytochrome P450 family 2 subfamily D member 6 (CYP2D6) small molecule antagonists: luciferase biochemical (cell-free) qHTS assay (AID 1645840; active = well fitted curve in the direction sought with a large enough effect in the repeat runs; an effect the other way counts as inactive or inconclusive; also: nearly all actives have a fitted effect of over 55% in size; also: potency is read from the fitted curve at half-maximal effect); settings: P450-Glo CYP2D6 enzyme, luciferin luminescence, 1 h; series mostly up to 57.4 µM
Chain of Cytochrome P450 2D6 (Homo sapiens) (P10635 whole entry, looked up): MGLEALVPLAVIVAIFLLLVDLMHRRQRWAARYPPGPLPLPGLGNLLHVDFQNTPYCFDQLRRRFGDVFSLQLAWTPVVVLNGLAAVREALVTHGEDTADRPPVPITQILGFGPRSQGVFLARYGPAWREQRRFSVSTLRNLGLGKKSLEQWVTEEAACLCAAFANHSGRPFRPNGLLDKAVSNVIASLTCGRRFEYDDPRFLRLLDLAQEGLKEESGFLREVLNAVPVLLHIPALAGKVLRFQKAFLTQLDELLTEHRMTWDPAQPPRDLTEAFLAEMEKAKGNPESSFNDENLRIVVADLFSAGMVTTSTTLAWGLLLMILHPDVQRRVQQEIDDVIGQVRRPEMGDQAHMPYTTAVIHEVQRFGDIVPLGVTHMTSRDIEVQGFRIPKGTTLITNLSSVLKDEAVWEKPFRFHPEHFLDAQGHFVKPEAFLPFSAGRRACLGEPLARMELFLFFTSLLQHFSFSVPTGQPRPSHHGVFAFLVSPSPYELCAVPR
Outline: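 P450-Glo luminescent screen: recombinant CYP2D6 enzyme–proluciferin substrate mix preincubated with compound 10 min at room temperature, then NADPH regeneration added for 1 h at room temperature. Detection reagent added for 20 min; luciferin light read as relative luminescence units.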

[3] = Primary qHTS for inhibitors of nuclear receptor binding SET domain protein 2 (NSD2) in an isogenic RCH-ACV NSD2 p.E1099K mutant (9B) (AID 1645876); settings: RCH-ACV NSD2 E1099K (9B) viability, CellTiter-Glo, 72 h; series mostly up to 44.9 µM; also: nearly all actives have a fitted effect of over 70% in size
[4] = Primary qHTS for inhibitors of nuclear receptor binding SET domain protein 2 (NSD2) in an RCH-ACV wild type WT cells (2C) (AID 1645877); settings: RCH-ACV (leukaemia line) NSD2 WT (2C) viability, CellTiter-Glo, 72 h; series mostly up to 44.9 µM; also: nearly all actives have a fitted effect of over 70% in size
[5] = molecular target: Cytochrome P450 2C9 (Homo sapiens) (UniProt P11712); experiment: Cytochrome P450 family 2 subfamily C member 9 (CYP2C9) small molecule antagonists: luciferase biochemical (cell-free) qHTS assay (AID 1645842; active = well fitted curve in the direction sought with a large enough effect in the repeat runs; an effect the other way counts as inactive or inconclusive; also: nearly all actives have a fitted effect of over 55% in size; also: potency is read from the fitted curve at half-maximal effect); settings: P450-Glo CYP2C9 enzyme assay, luciferin luminescence; series mostly up to 57.4 µM
Chain of Cytochrome P450 2C9 (Homo sapiens) (P11712 whole entry, looked up): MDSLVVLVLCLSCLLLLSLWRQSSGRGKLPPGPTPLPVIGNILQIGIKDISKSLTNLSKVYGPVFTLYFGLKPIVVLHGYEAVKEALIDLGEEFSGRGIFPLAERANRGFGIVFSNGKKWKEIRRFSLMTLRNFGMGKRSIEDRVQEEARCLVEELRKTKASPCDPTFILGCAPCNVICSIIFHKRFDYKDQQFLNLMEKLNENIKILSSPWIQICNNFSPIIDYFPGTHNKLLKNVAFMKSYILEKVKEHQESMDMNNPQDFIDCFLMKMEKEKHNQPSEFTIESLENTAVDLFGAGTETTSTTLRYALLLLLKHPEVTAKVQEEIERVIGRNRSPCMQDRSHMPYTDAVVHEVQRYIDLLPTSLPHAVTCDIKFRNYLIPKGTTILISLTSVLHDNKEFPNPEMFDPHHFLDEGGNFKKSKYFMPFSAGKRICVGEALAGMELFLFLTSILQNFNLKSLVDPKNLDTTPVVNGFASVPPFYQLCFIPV
Outline: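 Luminescence, after 20 min with luciferin detection reagent, reflected CYP2C9 turnover during a 1 h NADPH-driven reaction at 37C. Enzyme-substrate mix contained 0.4% bovine serum albumin and was preincubated with compound 10 min at room temperature.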

| Structure (SMILES) | Potency [1] | Potency [2] | Potency [3] | Potency [4] | Potency [5] |
| --- | --- | --- | --- | --- | --- |
| Cc1cn(C[C@H](N)C(=O)O)c(=O)n(Cc2ccsc2C(=O)O)c1=O | inactive | inactive | inactive | inactive | – |
| COC(=O)[C@H](Cc1cccc(C(=N)N)c1)[C@@H](C)NC(=O)c1ccc(-c2cc[n+]([O-])cc2)cc1 | inactive | inactive | inactive | inactive | – |
| COc1ccnc2[nH]cc(C(=O)C(=O)N3CCN(C(=O)c4ccccc4)CC3C)c12 (stereo unspecified) | inactive | 3.01 µM (active) | inactive | inactive | – |
| c1cc(-c2cc(C3CCNCC3)[nH]n2)ccn1 | inactive | 15.1 µM (active) | inactive | inactive | – |
| Cc1c(C)c(NCC(=O)N(C)C2CCN(Cc3ccc(C(N)=O)cc3)CC2)c(C)c(C)c1N | inactive | 21.3 µM (active) | inactive | inactive | – |
| Oc1ccc(CC2NCCc3cc(O)c(O)cc32)cc1 (stereo unspecified) | inactive | inactive | inactive | inactive | inactive |
| O=C(O)CC1CCC(c2ccc(NC(=O)c3nnc(Nc4ccc(F)c(F)c4)o3)cc2)CC1 (stereo unspecified) | inactive | inactive | inactive | inactive | inactive |
| NC(N)=NCCC[C@H](NC(=O)c1sccc1NS(=O)(=O)c1cccc2nsnc12)C(=O)O | inactive | inactive | inactive | – | – |
| Nc1c(-c2ccccc2)nc(Cl)c2c(O)n[nH]c(=O)c12 | inactive | inactive | inactive | inactive | 10.7 µM (active) |
| Cc1occc1C(=O)n1ccnc1 | inactive | inactive | inactive | – | – |
| Cc1ccc2nc(NC(=O)CSc3nc4c(c(=O)n3-c3ccc(F)cc3)SCC4)sc2c1 | inactive | inactive | inactive | inactive | 3.38 µM (active) |
